# Unmarked numbers belong to inactive results.
# Columns and labels:
# Assay in all cases: log2 ratio of Biotin-Ahx-Ub-VS probe labelling (fragment/DMSO); higher = less target engagement (more negative = stronger competition), active = hit call of the paper (q ≤ 0.05, log2 ratio ≤ -1)
# Settings in all cases: compound concentration: 200 uM; treatment time: 3 h
# [1] = molecular target: T1, USP19 (UniProt O94966)
# T1 sequence (whole entry): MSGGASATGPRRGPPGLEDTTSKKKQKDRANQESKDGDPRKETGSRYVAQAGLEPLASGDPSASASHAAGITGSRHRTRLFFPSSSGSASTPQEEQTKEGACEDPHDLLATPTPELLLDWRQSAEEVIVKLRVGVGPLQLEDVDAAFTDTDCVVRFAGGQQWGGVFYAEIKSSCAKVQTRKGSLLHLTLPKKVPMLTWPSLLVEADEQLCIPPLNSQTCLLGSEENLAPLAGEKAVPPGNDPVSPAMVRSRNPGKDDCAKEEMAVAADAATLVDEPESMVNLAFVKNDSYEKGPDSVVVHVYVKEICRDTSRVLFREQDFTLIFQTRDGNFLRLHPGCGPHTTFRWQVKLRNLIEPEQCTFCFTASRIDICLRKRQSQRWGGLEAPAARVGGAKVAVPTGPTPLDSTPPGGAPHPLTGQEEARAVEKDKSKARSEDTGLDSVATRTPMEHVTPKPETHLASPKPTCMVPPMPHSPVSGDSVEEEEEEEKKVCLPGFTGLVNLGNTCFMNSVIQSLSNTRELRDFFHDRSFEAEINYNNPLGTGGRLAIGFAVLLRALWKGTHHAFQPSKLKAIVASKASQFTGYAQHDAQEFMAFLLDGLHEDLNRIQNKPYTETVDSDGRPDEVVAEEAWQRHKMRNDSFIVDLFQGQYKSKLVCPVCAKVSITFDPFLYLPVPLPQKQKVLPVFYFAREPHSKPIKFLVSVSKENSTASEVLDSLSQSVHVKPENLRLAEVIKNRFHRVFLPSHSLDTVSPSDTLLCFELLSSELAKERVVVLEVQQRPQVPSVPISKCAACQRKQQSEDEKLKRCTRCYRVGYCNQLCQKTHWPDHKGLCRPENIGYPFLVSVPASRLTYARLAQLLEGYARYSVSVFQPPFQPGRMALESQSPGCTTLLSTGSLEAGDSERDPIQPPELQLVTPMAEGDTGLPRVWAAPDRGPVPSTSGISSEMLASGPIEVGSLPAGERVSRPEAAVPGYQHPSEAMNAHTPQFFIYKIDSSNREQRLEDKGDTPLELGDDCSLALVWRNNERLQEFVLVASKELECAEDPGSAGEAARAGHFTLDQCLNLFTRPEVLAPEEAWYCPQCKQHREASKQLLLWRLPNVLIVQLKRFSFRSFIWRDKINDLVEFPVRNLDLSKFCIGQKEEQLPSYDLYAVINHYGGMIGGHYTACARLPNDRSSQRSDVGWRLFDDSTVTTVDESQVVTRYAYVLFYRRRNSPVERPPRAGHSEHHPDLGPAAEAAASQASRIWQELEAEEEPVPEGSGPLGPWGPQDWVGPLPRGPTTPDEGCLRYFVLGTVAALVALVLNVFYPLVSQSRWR
# Outline: (§1)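 Fragment (200 µM) or vehicle was incubated for 3 h with triplicate HEK293T lysate samples of 495 µg, which were then treated with Biotin-Ahx-Ub-VS at 0.5 µM final for 1 h. Labelled DUBs were enriched on NeutrAvidin, digested with LysC and trypsin, and analysed by diaPASEF LC-MS/MS. Values are average log2 fragment/vehicle ratios from an unpaired t-test on global-median-normalised Spectronaut label-free quantities, using proteins with ≥2 unique peptides.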
# [2] = molecular target: USP24 (UniProt Q9UPU5)
# Chain of USP24 (Q9UPU5 whole entry): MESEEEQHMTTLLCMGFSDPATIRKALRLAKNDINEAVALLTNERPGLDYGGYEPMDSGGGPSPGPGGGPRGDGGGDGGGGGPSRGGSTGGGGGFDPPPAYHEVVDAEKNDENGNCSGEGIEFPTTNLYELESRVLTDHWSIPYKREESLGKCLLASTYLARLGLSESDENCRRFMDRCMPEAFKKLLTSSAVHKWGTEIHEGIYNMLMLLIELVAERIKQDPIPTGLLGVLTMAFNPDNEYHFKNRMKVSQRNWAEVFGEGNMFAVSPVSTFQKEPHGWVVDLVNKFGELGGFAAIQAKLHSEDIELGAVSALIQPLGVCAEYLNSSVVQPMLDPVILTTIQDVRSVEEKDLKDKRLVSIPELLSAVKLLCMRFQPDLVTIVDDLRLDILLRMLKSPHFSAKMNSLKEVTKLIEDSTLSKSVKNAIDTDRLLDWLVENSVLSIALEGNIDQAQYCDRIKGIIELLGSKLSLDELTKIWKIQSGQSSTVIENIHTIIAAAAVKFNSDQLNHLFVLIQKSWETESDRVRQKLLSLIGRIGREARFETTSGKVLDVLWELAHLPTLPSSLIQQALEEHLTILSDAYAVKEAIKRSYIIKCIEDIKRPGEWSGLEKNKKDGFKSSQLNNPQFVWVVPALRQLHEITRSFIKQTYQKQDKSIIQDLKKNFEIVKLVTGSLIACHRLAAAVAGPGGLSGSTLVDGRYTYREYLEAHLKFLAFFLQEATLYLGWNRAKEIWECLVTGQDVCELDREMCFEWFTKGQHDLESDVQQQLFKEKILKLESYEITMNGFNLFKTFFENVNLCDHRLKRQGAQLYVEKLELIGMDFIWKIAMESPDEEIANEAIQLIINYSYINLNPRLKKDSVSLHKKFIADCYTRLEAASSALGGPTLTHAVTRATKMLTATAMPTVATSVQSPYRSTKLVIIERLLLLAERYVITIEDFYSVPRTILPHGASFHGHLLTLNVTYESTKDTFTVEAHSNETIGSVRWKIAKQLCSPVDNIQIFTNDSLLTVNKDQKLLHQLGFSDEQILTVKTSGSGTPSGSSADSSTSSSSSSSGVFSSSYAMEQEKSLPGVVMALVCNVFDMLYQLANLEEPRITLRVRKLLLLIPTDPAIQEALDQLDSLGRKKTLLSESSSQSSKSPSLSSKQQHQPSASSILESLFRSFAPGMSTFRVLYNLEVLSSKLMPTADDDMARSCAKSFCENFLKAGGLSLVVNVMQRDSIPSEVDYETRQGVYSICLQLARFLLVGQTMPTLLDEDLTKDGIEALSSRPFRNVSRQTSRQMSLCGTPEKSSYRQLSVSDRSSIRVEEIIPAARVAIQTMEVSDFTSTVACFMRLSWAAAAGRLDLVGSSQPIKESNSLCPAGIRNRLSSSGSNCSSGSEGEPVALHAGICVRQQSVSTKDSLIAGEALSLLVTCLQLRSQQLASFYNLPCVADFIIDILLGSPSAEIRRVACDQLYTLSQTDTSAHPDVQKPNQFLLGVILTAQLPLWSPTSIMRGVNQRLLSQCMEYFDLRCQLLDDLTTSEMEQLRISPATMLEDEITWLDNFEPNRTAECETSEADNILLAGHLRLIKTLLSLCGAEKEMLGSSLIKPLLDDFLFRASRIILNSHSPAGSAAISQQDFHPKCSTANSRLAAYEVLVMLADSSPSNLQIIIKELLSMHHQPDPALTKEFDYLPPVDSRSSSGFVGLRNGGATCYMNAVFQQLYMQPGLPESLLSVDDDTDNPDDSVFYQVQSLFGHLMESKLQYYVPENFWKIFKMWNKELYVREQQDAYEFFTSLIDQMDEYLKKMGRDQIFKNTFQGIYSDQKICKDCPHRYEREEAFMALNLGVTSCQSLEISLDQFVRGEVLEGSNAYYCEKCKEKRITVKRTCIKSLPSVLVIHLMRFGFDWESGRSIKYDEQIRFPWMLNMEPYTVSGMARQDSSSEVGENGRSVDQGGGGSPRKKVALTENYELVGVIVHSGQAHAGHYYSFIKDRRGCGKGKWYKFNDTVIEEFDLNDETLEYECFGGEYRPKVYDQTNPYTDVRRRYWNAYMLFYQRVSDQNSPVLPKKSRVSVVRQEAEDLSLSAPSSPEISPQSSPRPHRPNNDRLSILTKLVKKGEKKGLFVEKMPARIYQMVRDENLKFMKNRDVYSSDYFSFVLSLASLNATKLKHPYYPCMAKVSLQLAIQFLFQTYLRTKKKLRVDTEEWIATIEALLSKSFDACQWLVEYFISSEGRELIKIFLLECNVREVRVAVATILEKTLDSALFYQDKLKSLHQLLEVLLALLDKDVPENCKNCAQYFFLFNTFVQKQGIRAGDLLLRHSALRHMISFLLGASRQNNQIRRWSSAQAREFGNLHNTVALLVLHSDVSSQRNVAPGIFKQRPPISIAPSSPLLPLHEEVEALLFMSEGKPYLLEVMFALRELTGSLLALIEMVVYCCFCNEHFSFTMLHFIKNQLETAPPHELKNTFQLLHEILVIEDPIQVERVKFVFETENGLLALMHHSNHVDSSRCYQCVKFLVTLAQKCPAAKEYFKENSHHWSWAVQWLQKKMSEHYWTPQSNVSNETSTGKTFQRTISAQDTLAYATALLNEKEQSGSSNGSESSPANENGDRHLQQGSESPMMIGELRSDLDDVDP
# Outline: as §1
# [3] = molecular target: T2, USP25 (UniProt Q9UHP3)
# T2 sequence (whole entry): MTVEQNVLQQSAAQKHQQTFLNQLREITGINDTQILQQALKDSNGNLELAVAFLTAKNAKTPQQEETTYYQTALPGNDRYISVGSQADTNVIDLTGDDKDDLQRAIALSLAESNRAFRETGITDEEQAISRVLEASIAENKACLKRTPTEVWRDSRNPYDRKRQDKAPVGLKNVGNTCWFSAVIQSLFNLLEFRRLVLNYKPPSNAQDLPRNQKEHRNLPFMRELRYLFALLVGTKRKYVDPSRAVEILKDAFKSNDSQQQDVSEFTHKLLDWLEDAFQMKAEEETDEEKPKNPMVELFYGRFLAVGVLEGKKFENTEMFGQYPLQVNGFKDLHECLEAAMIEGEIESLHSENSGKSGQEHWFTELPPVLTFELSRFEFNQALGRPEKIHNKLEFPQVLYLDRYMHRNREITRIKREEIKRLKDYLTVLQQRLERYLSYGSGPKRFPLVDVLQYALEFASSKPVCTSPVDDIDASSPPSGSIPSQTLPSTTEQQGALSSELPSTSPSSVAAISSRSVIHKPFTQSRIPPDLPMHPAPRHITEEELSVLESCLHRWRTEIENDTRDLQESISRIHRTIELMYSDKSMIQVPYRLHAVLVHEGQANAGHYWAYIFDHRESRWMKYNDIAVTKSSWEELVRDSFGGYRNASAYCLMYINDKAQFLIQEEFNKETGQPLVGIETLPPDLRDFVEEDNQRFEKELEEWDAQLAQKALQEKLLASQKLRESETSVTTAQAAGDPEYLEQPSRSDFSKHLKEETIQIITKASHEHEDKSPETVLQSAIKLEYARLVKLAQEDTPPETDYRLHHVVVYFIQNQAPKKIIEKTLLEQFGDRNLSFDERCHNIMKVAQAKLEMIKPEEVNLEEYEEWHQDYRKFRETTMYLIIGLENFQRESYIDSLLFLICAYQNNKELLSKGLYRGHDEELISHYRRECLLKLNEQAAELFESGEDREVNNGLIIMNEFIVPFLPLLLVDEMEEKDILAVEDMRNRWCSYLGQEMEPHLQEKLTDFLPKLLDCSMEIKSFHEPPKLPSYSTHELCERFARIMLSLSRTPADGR
# Outline: as §1
# [4] = molecular target: T3, USP28 (UniProt Q96RU2)
# T3 sequence (whole entry): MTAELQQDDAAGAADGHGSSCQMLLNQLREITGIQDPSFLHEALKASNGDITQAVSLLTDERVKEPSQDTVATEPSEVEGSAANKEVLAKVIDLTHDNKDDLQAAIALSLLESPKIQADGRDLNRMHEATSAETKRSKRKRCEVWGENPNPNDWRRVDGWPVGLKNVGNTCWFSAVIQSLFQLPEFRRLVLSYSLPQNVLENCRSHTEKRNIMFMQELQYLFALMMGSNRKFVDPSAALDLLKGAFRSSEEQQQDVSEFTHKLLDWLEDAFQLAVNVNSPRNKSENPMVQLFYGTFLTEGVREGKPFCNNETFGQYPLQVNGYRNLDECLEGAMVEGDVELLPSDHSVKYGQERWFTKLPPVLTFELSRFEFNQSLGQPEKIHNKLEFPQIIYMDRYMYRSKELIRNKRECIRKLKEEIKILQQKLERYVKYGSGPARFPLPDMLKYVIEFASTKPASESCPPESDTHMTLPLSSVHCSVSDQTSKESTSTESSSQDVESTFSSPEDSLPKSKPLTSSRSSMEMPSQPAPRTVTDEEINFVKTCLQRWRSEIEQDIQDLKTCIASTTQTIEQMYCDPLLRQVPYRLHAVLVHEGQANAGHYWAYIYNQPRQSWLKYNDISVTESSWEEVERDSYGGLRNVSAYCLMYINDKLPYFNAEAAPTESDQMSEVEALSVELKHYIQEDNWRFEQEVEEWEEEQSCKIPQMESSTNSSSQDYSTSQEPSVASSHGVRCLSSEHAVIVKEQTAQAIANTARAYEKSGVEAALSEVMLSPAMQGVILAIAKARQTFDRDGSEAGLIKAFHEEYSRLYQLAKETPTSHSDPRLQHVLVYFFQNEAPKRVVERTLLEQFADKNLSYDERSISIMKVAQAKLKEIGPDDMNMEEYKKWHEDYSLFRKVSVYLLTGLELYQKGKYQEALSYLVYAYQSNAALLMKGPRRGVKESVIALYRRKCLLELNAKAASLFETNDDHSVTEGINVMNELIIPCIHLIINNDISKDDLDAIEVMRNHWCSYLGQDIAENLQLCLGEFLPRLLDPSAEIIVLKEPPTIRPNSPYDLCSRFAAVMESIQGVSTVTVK
# Outline: as §1
smiles,measurement,setting,value
CC(=O)Nc1ccc(NC(=O)CCl)cc1,log2 ratio of Biotin-Ahx-Ub-VS probe labelling,[1],-0.179
same,log2 ratio of Biotin-Ahx-Ub-VS probe labelling,[2],-0.314
same,log2 ratio of Biotin-Ahx-Ub-VS probe labelling,[3],-1.33 (active)
same,log2 ratio of Biotin-Ahx-Ub-VS probe labelling,[4],-0.938
